In PubChem BioAssay (NCATS):
Inconclusive results are not listed. Where a call stands in place of a potency, no number is given. Active and inactive are the calls of the source. Calls follow the shape of the dose curve; as a rule, active = well fitted cell-killing curve with a large enough effect; inconclusive = small, poorly fitted or top-dose-only effect; inactive = flat fitted curve, though single readings scatter.

Assay: Cell Viability - LYMP2-015 (AID 971); also: nearly all actives have a fitted effect of over 55% in size
Details: LYMP2-015 lymphoblastoid cell viability; series mostly up to 92.2 µM
Source text: NIH Chemical Genomics Center [NCGC]
NIH Molecular Libraries Screening Centers Network [MLSCN]
National Institutes of Environmental Health Sciences [NIEHS]
National Toxicology Program [NTP]
We have developed a 1536-well cell-based assay for quantitative high throughput screening (qHTS) against a number of cell lines to determine in vitro cytotoxicity of small molecules. This particular assay uses a human lymphoblastoid cell line (LYMP2-015) purchased from Coriell Institute for Medical Research.
NCGC Assay Protocol Summary:
The CellTiter-Glo luminescent cell viability assay (Promega) is a homogeneous method to measure the number of viable cells in culture. The end point readout of this assay is based on quantitation of intracellular ATP, an indicator of metabolic activity, using the luciferase reaction. Luciferase catalyzes the oxidation of beetle Luciferin to oxyluciferin and light in the presence of ATP. The luminescent signal is proportional to amount of ATP present.
Using the CellTiter-Glo luminescent cell viability assay, the amount of cellular ATP was measured in the lymphoblastoid cell line with complete culture medium following compound treatment for 24 hours. The assay was performed in opaque white Kalypsys 1536-well plates. In the screen, tetraoctylammonium bromide was used as positive control. Library compounds were measured for their ability to cause acute toxicity in the cell line, as reflected by a decrease in intracellular ATP levels, in a concentration-dependent manner. […] AC50 values were determined from concentration-response data modeled with the standard Hill equation.
qHTS protocol for CellTiter Glo lymphoblastoid cellular assay
[Step] [Parameter] [Value] [Description]
1. Reagent; 5 uL; 2500 lymphoblastoid cells/well
2. Time; 5 hr; 37 C incubation
4. Controls; 23 nL; Tetraoctylammonium bromide 6.4pM to 92 uM
5. Time; 24 hr; 37 C incubation
6. Reagent; 5 uL; CellTiter Glo reagent
7. Time; 30 min; Room Temperature
8. Detection; Luminescence; Viewlux plate reader
Keywords: cell viability, cytotoxicity, lymphoblastoid cell line, luminescence, NTPHTS, NTPHTS_NCGC, NIEHS, DSSTox, MLSMR, MLSCN, NIH Roadmap, qHTS, NCGC
Potency is read from the fitted curve at half-maximal effect.

Row | Compound | Potency
1 | CCOC(C)OCC | inactive
2 | OB(O)O | inactive
3 | CC1=CCC2CC1C2(C)C (stereo not given) | inactive
4 | NC(N)=O | inactive
5 | C/C=C/C=C/C(=O)O | inactive
6 | OC[C@H]1O[C@@H]2O[C@H]3[C@H](O)[C@@H](O)[C@@H](O[C@H]4[C@H](O)[C@@H](O)[C@@H](O[C@H]5[C@H](O)[C@@H](O)[C@@H](O[C@H]6[C@H](O)[C@@H](O)[C@@H](O[C@H]7[C@H](O)[C@@H](O)[C@@H](O[C@H]1[C@H](O)[C@H]2O)O[C@@H]7CO)O[C@@H]6CO)O[C@@H]5CO)O[C@@H]4CO)O[C@@H]3CO | inactive
7 | Nc1ccc(N=Nc2ccccc2)c(N)n1 | inactive
8 | Cc1ncc[nH]1 | inactive
9 | CC/C=C\C/C=C\C/C=C\CCCCCCCC(=O)O | 50.1 µM (active)
10 | OCC(O)CO | inactive
11 | Cc1ccc(S(=O)(=O)O)cc1C | inactive
12 | O=P(O)(O)O | inactive
13 | C=C1C(CCl)(CCl)C2(Cl)C(Cl)C(Cl)C1(Cl)C2(Cl)Cl (stereo not given) | 39.8 µM (active)
14 | [O-][N+](=Nc1ccccc1)c1ccccc1 | inactive
15 | C[C@H](CCC(=O)O)[C@H]1CC[C@H]2[C@@H]3CC[C@@H]4C[C@H](O)CC[C@]4(C)[C@H]3C[C@H](O)[C@]12C | inactive
16 | CC(C)(C)CC(C)(C)c1ccc(OCCO)cc1 | inactive
17 | Nc1nccs1 | inactive
18 | CC(C)O | inactive

Row | Compound | Potency
19 | OCc1ccccc1 | inactive
20 | O=c1n(CC2CO2)c(=O)n(CC2CO2)c(=O)n1CC1CO1 (stereo not given) | 39.8 µM (active)
21 | CO | inactive
22 | OCl | inactive
23 | CO/N=C(/C(=O)N[C@@H]1C(=O)N2C(C(=O)O)=C(COC(N)=O)CS[C@H]12)c1ccco1 | inactive
24 | CCCCO | inactive
25 | CC[C@H]1OC(=O)[C@H](C)[C@@H](O[C@H]2C[C@@](C)(OC)[C@@H](O)[C@H](C)O2)[C@H](C)[C@@H](O[C@@H]2O[C@H](C)C[C@H](N(C)C)[C@H]2O)[C@](C)(O)C[C@@H](C)CN(C)[C@H](C)[C@@H](O)[C@]1(C)O | inactive
26 | CCCCC | inactive
27 | c1ccc2ccccc2c1 | inactive
28 | ClC(Cl)Cl | inactive
29 | Oc1ccc(/C=C/c2cc(O)cc(O)c2)cc1 | inactive
30 | Nc1ncnc2c1ncn2[C@H]1CC[C@@H](CO)O1 | inactive
31 | C[C@H](CCC(=O)O)[C@H]1CC[C@H]2[C@@H]3[C@H](O)C[C@@H]4C[C@H](O)CC[C@]4(C)[C@H]3C[C@H](O)[C@]12C | inactive
32 | NCCN | inactive
33 | CC1=CC(=O)NS(=O)(=O)O1 | inactive
34 | Oc1cccc(O)c1O | inactive
35 | COC(=O)c1ccccc1O | inactive
